± gives the standard deviation of the averaged measurements. About 5,400 targets were measured; listed, in parts, are those with the largest changes and a random draw of the rest.
Compound: Nc1nc2c(ncn2[C@@H]2O[C@H](COP(=O)(O)OP(=O)(O)OP(=O)(O)O)[C@@H](O)[C@H]2O)c(=O)[nH]1 [guanosine triphosphate]
Experiment: NP40-soluble protein abundance relative to vehicle (solubility fold change) (ratio); higher = more soluble protein in presence of GTP
How it was run: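 Eight concentrations, 0.1 to 10 mM, were tested on Jurkat crude lysate for 10 min at room temperature and then 3 min at 37 °C, in three independent experiments. The lysate was solubilised with 0.8% NP40 and benzonase, ultracentrifuged, and the supernatant TMT-labelled for LC-MS/MS. Each value is the fold change against the detergent-processed vehicle in its own replicate, from vsn-normalised intensities.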

Sequence of UniProt Q9Y483 (Q9Y483 whole entry, one chain of several): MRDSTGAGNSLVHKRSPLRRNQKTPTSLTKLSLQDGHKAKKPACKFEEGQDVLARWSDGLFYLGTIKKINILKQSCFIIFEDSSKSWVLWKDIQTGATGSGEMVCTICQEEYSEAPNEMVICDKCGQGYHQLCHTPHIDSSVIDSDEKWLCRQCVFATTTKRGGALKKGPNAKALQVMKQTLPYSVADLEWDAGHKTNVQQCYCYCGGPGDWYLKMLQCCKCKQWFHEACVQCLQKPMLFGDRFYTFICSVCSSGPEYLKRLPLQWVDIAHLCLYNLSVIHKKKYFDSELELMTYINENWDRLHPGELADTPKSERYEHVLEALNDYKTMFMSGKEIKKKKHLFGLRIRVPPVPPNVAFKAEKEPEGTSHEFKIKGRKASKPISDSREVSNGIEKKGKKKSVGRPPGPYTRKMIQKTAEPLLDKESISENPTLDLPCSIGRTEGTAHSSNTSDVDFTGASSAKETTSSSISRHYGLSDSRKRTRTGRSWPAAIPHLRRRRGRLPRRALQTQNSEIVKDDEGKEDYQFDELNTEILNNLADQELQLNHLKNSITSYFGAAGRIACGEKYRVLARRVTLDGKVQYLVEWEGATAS
Sequence of UniProt Q3LXA3 (Q3LXA3 whole entry, one chain of several): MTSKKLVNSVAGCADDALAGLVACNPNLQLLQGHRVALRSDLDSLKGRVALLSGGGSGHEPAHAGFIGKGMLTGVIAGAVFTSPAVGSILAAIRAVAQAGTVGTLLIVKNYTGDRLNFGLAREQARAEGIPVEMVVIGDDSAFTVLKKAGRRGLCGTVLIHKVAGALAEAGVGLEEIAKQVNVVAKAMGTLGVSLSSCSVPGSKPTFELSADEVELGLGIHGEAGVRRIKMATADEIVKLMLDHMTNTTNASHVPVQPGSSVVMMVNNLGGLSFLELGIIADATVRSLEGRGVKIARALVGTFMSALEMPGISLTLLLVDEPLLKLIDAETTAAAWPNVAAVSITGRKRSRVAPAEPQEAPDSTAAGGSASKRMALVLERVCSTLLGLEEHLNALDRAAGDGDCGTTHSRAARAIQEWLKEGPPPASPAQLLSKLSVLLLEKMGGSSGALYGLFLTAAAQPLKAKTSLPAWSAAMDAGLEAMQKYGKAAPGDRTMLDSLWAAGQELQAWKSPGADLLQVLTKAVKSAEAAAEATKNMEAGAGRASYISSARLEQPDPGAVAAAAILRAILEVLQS
Sequence of UniProt O43795 (O43795 whole entry, one chain of several): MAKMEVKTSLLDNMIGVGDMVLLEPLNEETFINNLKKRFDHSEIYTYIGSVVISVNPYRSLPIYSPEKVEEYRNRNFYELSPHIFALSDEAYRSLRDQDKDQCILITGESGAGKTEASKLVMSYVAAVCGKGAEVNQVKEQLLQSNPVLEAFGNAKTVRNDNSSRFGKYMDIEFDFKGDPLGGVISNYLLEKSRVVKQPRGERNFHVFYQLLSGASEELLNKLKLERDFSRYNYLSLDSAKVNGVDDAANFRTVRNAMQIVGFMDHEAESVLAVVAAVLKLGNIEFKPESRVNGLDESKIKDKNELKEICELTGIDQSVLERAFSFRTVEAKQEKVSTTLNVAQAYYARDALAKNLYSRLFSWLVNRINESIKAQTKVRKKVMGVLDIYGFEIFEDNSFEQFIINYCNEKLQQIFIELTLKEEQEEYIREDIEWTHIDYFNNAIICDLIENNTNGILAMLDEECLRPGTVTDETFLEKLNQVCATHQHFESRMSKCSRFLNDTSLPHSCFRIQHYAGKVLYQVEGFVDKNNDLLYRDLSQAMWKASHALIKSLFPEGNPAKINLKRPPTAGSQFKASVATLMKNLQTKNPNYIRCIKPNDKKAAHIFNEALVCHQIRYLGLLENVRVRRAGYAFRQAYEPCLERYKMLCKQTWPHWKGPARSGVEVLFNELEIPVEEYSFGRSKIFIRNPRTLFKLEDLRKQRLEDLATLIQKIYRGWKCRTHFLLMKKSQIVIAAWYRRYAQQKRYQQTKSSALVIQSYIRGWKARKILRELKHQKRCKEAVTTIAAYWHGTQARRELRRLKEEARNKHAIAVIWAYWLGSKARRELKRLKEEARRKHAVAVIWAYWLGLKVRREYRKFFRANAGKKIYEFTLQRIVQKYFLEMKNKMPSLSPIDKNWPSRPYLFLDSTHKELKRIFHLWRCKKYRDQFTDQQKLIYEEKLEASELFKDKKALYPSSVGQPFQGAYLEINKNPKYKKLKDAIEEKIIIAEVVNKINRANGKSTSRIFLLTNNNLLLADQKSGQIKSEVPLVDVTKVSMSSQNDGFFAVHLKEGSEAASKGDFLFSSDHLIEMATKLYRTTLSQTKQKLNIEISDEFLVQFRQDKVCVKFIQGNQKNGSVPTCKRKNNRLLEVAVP
Sequence of UniProt Q9Y3B2 (Q9Y3B2 whole entry, one chain of several): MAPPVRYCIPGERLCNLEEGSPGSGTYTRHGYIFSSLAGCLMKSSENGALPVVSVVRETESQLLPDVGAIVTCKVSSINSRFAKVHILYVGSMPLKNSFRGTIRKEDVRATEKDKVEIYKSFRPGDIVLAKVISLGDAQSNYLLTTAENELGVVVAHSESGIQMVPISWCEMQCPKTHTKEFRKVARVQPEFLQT
Sequence of UniProt Q6UW02 (Q6UW02 whole entry, one chain of several): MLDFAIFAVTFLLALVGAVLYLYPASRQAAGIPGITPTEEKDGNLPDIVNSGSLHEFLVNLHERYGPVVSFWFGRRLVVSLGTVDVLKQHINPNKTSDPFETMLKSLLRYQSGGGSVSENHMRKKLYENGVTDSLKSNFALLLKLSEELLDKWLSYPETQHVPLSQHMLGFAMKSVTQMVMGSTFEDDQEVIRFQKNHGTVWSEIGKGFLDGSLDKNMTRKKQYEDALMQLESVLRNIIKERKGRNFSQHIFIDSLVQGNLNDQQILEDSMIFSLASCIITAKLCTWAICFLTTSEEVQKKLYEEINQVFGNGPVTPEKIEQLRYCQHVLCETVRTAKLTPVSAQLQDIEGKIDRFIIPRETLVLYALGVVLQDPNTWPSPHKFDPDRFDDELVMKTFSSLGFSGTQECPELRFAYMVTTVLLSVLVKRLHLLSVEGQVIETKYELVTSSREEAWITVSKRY
Sequence of UniProt Q96EK7 (Q96EK7 whole entry, one chain of several): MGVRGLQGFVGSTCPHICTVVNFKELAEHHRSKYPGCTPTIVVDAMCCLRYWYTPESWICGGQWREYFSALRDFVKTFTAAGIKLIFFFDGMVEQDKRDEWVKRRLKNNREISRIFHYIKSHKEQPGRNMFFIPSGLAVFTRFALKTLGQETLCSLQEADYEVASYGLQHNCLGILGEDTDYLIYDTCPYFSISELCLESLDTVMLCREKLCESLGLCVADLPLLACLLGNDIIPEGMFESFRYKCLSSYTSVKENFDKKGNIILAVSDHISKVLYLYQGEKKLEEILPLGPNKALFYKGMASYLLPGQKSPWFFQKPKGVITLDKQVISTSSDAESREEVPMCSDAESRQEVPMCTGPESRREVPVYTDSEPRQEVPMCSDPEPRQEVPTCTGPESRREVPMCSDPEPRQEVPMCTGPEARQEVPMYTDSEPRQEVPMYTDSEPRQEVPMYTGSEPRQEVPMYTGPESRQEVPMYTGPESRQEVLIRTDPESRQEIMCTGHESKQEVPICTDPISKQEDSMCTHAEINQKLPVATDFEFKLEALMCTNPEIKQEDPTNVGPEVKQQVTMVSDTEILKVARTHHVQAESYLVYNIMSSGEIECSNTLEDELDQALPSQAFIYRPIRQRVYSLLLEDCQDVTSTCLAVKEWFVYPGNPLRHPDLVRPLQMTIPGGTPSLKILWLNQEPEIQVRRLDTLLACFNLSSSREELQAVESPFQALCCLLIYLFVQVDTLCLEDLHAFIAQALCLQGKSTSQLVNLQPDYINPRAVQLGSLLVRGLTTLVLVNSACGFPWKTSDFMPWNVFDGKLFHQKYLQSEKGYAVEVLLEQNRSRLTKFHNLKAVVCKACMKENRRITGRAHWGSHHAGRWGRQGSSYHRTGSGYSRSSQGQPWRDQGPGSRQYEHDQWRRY
Sequence of UniProt Q8TAG9 (Q8TAG9 whole entry, one chain of several): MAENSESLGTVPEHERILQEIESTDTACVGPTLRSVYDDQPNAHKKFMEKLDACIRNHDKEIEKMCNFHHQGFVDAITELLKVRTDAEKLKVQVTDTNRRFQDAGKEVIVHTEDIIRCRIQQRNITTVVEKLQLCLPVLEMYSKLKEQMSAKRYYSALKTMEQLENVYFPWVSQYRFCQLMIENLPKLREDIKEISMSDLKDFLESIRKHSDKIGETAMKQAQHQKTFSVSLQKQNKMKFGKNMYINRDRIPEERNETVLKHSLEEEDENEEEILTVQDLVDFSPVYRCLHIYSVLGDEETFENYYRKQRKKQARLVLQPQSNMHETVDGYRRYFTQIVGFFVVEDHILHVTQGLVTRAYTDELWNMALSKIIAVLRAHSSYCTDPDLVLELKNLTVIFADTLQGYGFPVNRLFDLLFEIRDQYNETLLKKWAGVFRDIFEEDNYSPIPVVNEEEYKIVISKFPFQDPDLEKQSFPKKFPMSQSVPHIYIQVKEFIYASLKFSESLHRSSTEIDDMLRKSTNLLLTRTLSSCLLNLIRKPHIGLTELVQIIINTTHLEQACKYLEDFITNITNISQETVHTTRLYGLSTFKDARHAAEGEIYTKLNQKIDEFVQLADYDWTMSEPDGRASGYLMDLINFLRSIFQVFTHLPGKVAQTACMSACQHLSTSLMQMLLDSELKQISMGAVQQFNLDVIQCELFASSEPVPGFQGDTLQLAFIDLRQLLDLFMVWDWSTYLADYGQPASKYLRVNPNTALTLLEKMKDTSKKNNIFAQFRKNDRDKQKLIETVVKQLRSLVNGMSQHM
Sequence of UniProt Q9Y2Q3 (Q9Y2Q3 whole entry, one chain of several): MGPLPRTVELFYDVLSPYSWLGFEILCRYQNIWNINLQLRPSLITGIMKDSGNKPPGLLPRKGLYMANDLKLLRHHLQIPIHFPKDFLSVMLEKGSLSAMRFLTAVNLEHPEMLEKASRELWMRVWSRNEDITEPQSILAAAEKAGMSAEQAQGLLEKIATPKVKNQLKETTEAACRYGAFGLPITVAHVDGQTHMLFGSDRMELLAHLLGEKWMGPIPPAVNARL

Target	NP40-soluble protein abundance (concentration: 0.1mM)	NP40-soluble protein abundance (concentration: 0.5mM)	NP40-soluble protein abundance (concentration: 1mM)	NP40-soluble protein abundance (concentration: 2mM)	NP40-soluble protein abundance (concentration: 4mM)	NP40-soluble protein abundance (concentration: 6mM)	NP40-soluble protein abundance (concentration: 8mM)	NP40-soluble protein abundance (concentration: 10mM)
A0A096LNZ9|A0A096LPJ4|P05161 (UniProt P05161)	0.9514 ± 0.0057	0.961 ± 0.023	0.899 ± 0.019	0.888 ± 0.02	0.869 ± 0.026	0.885 ± 0.035	0.83 ± 0.034	0.836 ± 0.034
A0A087WYN9|Q7Z478 (UniProt Q7Z478)	1.34 ± 0.086	1.69 ± 0.26	1.66 ± 0.28	1.77 ± 0.29	1.8 ± 0.23	1.84 ± 0.27	1.86 ± 0.27	1.86 ± 0.19
C9J050|C9JEJ2|P49585 (UniProt P49585)	1.01 ± 0.094	0.986 ± 0.078	0.953 ± 0.074	0.945 ± 0.077	0.992 ± 0.073	0.942 ± 0.058	0.942 ± 0.079	0.936 ± 0.054
A0A0A0MTB8|Q8NI36 (UniProt Q8NI36)	1.1 ± 0.013	1.18 ± 0.047	1.2 ± 0.064	1.55 ± 0.056	2 ± 0.13	2.39 ± 0.2	2.33 ± 0.13	2.39 ± 0.3
F5H8D7|P18887 (UniProt P18887)	0.976 ± 0.073	1.02 ± 0.085	1.04 ± 0.081	1 ± 0.1	1.03 ± 0.098	1.06 ± 0.1	1.13 ± 0.1	1.1 ± 0.12
E9PHG5|Q6UW02|Q6UW02-2 (UniProt Q6UW02)	1.1 ± 0.21	1.04 ± 0.17	1.01 ± 0.075	1.04 ± 0.061	0.955 ± 0.16	0.984 ± 0.14	0.882 ± 0.25	0.884 ± 0.14
A0A0A0MRF6|Q99996|Q99996-2|Q99996-3|Q99996-5|Q99996-6 (UniProt Q99996)	1.03 ± 0.014	1.05 ± 0.017	1.08 ± 0.049	1.1 ± 0.056	1.15 ± 0.09	1.14 ± 0.095	1.18 ± 0.14	1.12 ± 0.13
A6NHB5|A6NHN7|Q14202|Q14202-2 (UniProt Q14202)	1.08 ± 0.056	1.12 ± 0.075	1.18 ± 0.092	1.31 ± 0.14	1.37 ± 0.16	1.4 ± 0.15	1.46 ± 0.15	1.42 ± 0.16
E9PDF6|O43795|O43795-2 (UniProt O43795)	1.44 ± 0.25	2.35 ± 0.38	2.32 ± 0.37	2.41 ± 0.43	2.4 ± 0.41	2.37 ± 0.38	2.33 ± 0.3	2.21 ± 0.26
A0A0C4DFX4|Q6ZRS2|Q6ZRS2-2|Q6ZRS2-3 (UniProt Q6ZRS2)	1.12 ± 0.075	1.11 ± 0.013	1.3 ± 0.042	1.44 ± 0.17	1.6 ± 0.21	1.62 ± 0.17	1.86 ± 0.33	1.83 ± 0.29
E9PF32|H0YAY3|A2RUS2|A2RUS2-2 (UniProt A2RUS2)	1.1 ± 0.17	1.13 ± 0.069	1.05 ± 0.038	1.1 ± 0.19	1.1 ± 0.12	1.1 ± 0.011	1 ± 0.14	1.01 ± 0.11
B1AMU7|Q9Y3B2 (UniProt Q9Y3B2)	1.02 ± 0.037	1.07 ± 0.04	1.01 ± 0.056	1.1 ± 0.11	1.18 ± 0.11	1.22 ± 0.12	1.17 ± 0.062	1.18 ± 0.068
H0YEN5|P15880 (UniProt P15880)	0.979 ± 0.063	1.01 ± 0.1	0.965 ± 0.14	0.936 ± 0.19	0.848 ± 0.21	0.836 ± 0.21	0.738 ± 0.17	0.774 ± 0.2
A0A0A0MR85|Q03013 (UniProt Q03013)	1.08 ± 0.068	1.07 ± 0.067	1.04 ± 0.078	1.03 ± 0.14	0.929 ± 0.058	0.985 ± 0.071	1 ± 0.11	0.989 ± 0.14
F5H269|Q9Y485 (UniProt Q9Y485)	0.991 ± 0.013	1.11 ± 0.081	1.05 ± 0.096	1.01 ± 0.087	1.04 ± 0.09	1.06 ± 0.088	1.12 ± 0.15	1.11 ± 0.11
A0A0A0MSJ9|Q15283|Q15283-2 (UniProt Q15283)	1.05 ± 0.057	1.07 ± 0.065	0.985 ± 0.018	0.998 ± 0.04	1.01 ± 0.054	0.967 ± 0.048	0.94 ± 0.067	0.927 ± 0.13

Target	NP40-soluble protein abundance (concentration: 0.1mM)	NP40-soluble protein abundance (concentration: 0.5mM)	NP40-soluble protein abundance (concentration: 1mM)	NP40-soluble protein abundance (concentration: 2mM)	NP40-soluble protein abundance (concentration: 4mM)	NP40-soluble protein abundance (concentration: 6mM)	NP40-soluble protein abundance (concentration: 8mM)	NP40-soluble protein abundance (concentration: 10mM)
F8VXG7|Q99590|Q99590-2 (UniProt Q99590)	1.02 ± 0.064	1.13 ± 0.03	1.22 ± 0.025	1.26 ± 0.058	1.3 ± 0.042	1.31 ± 0.031	1.4 ± 0.1	1.42 ± 0.12
A8MQB8|G3V0J0|Q06787|Q06787-2|Q06787-3|Q06787-4|Q06787-5|Q06787-6|Q06787-7|Q06787-8|Q06787-9 (UniProt Q06787)	1.05 ± 0.041	1.15 ± 0.048	1.05 ± 0.065	1.24 ± 0.0061	1.41 ± 0.093	1.71 ± 0.037	1.8 ± 0.048	2.1 ± 0.11
E7EW84|Q8TAG9 (UniProt Q8TAG9)	0.9794 ± 0.0039	0.996 ± 0.039	0.959 ± 0.064	1.08 ± 0.082	1.01 ± 0.12	0.897 ± 0.022	0.882 ± 0.025	0.966 ± 0.18
G3XAG1|Q96ME7|Q96ME7-3 (UniProt Q96ME7)	1.1 ± 0.013	1.17 ± 0.055	1.27 ± 0.04	1.445 ± 0.014	1.74 ± 0.059	1.88 ± 0.079	2.01 ± 0.13	2.17 ± 0.081
C9JWG0|Q16851-2 (UniProt Q16851)	1.04 ± 0.03	1.04 ± 0.052	1 ± 0.046	1.01 ± 0.071	1.01 ± 0.042	1.01 ± 0.067	0.998 ± 0.057	0.983 ± 0.065
A0A087WUL0|Q3LXA3 (UniProt Q3LXA3)	0.988 ± 0.11	0.963 ± 0.11	0.978 ± 0.14	0.928 ± 0.12	0.948 ± 0.11	0.96 ± 0.16	0.96 ± 0.1	0.951 ± 0.097
B4DJL6|Q96SY0|B4DVT3|H3BRY6|Q96SY0-3|Q96SY0-4 (UniProt Q96SY0)	1.03 ± 0.049	1.03 ± 0.035	1.03 ± 0.064	1.07 ± 0.051	1.03 ± 0.058	1.09 ± 0.025	1.07 ± 0.086	1.05 ± 0.066
H0YIE9|O94952|O94952-1|Q4G104 (UniProt O94952)	1.19 ± 0.045	1.03 ± 0.091	1.05 ± 0.013	1.04 ± 0.12	1.12 ± 0.014	0.978 ± 0.078	1.08 ± 0.035	0.921 ± 0.089
B1AMS2|Q14141|Q14141-2|Q14141-4 (UniProt Q14141)	1.03 ± 0.053	0.998 ± 0.011	0.968 ± 0.062	0.9155 ± 0.0055	0.941 ± 0.054	0.921 ± 0.016	0.941 ± 0.1	0.857 ± 0.013
F5GY05 (UniProt Q96EK7)	1.06 ± 0.034	1 ± 0.11	1.01 ± 0.036	1.06 ± 0.083	1 ± 0.047	0.99 ± 0.042	1.05 ± 0.083	1.05 ± 0.13
E9PFN5|Q9Y2Q3 (UniProt Q9Y2Q3)	0.922 ± 0.042	0.934 ± 0.038	0.895 ± 0.036	0.906 ± 0.043	0.887 ± 0.042	0.888 ± 0.031	0.829 ± 0.082	0.86 ± 0.079
D6RAN8|H7C5U8|Q9P0M9 (UniProt Q9P0M9)	1.09 ± 0.38	1.2 ± 0.5	1.53 ± 0.78	1.81 ± 0.82	1.91 ± 0.83	1.72 ± 0.79	1.64 ± 0.79	1.58 ± 0.84
D6R938|E9PBG7|E9PF82|Q13557|Q13557-10|Q13557-11|Q13557-12|Q13557-3|Q13557-4|Q13557-5|Q13557-6|Q13557-8|Q13557-9 (UniProt Q13557)	1 ± 0.11	1.04 ± 0.14	1.07 ± 0.14	1.08 ± 0.15	1.1 ± 0.1	1.13 ± 0.1	1.09 ± 0.17	1.14 ± 0.14
G3XAN4|Q15629|Q15629-2 (UniProt Q15629)	0.776 ± 0.028	0.785 ± 0.098	0.911 ± 0.14	0.819 ± 0.16	0.8 ± 0.15	0.783 ± 0.23	0.898 ± 0.19	0.905 ± 0.16
B4DZG1|Q9Y483|Q9Y483-3|Q96G26|Q9Y483-2|Q9Y483-4 (UniProt Q9Y483)	1.11 ± 0.061	1.09 ± 0.032	1.16 ± 0.044	1.26 ± 0.074	1.4 ± 0.068	1.45 ± 0.095	1.64 ± 0.2	1.78 ± 0.18

Source: the supplement of paper PMC6411743
